Assay [1] deals with RAW-Dual. The experiment in a line: NF-kB SEAP reporter activity, fold change vs agonist alone; higher = enhanced NF-kB activity. An outline of the steps: (§1)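 Supernatant from RAW-Dual macrophages was read after 20 hours for IRF by QuantiLuc luminescence and for NF-κB by QuantiBlue absorbance at 620 nm. The cells (50,000 cells/well in DMEM, 384-well plates, 37 °C, 5% CO2) had received 50 nL of library stock by pin tool and, 1 h later, a PRR agonist. Reporter activity is expressed relative to agonist-alone wells as fold change, and wells were flagged cytotoxic if IncuCyte confluency was under 70% of agonist controls in both mask sets.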

The subject of assay [2] is RAW-Dual. Nature of the assay: NF-kB SEAP reporter activity, fold change vs agonist alone; cytotoxicity flag (confluency mask): not cytotoxic; higher = enhanced NF-kB activity. The method, boiled down:
as §1

The test system of assay [3] is RAW-Dual. Nature of the assay: NF-kB SEAP reporter activity, fold change vs agonist alone; cytotoxicity flag (confluency mask): cytotoxic (confluency <70% of control); higher = enhanced NF-kB activity. An outline of the steps: as §1
Setting [4] is: library stock concentration (final ~1000-fold dilution): 10 mM, cytotoxicity flag (confluency mask): not cytotoxic, agonist: Imiquimod (TLR7) […].
[5] abbreviates: library stock concentration (final ~1000-fold dilution): 10 mM, cytotoxicity flag (confluency mask): not cytotoxic, agonist: MPLA (TLR4) […].
Setting [6] is: agonist: ODN 1826 (TLR9) 0.5 ug/mL.
Where [7] appears, read: agonist: Pam2CSK4 (TLR2/6) 0.1 ug/mL.
Where [8] appears, read: agonist: Pam3CSK4 (TLR2/1) 0.1 ug/mL.
Setting [9] is: library stock concentration (final ~1000-fold dilution): 2 mM, cytotoxicity flag (confluency mask): not cytotoxic, agonist: Imiquimod (TLR7) […].
Where [10] appears, read: library stock concentration (final ~1000-fold dilution): 2 mM, cytotoxicity flag (confluency mask): not cytotoxic, agonist: MPLA (TLR4) […].
The mark [11] stands for this setting: library stock concentration (final ~1000-fold dilution): 10 mM, cytotoxicity flag (confluency mask): cytotoxic (confluency <70% of control), agonist: Imiquimod (TLR7) […].
Where [12] appears, read: library stock concentration (final ~1000-fold dilution): 10 mM, cytotoxicity flag (confluency mask): cytotoxic (confluency <70% of control), agonist: MPLA (TLR4) […].

Each structure is given as a SMILES string. In all, about 2,900 compounds were measured (“NF-kB SEAP reporter activity, fold change vs agonist alone”: median about 0.99, highest 2% from about 2.6 on). What follows is part of a selection rich in the highest values, with near analogues and random picks from the rest.

Regarding `c1ccc(C(c2ccccc2)N2CCN(Cc3ccc4c(c3)OCO4)CC2)cc1`, the “NF-kB SEAP reporter activity” value in assay [1] (setting [4]) amounted to 1.19; in assay [1] (setting [5]), 0.686.
`c1ccc(C(c2ccccc2)N2CCN(Cc3ccc4c(c3)OCO4)CC2)cc1` (library stock concentration (final ~1000-fold dilution): 10 mM): the “NF-kB SEAP reporter activity” value was 0.717 in assay [2] (agonist: LPS (TLR4) 0.1 ug/mL), 0.728 in assay [2] (setting [6]), 1.38 in assay [2] (setting [7]) and 0.699 in assay [2] (setting [8]).
For the molecule `O=c1ncnc2[nH][nH]cc1-2` (library stock concentration (final ~1000-fold dilution): 10 mM), the “NF-kB SEAP reporter activity” value in assay [2] (agonist: LPS (TLR4) 0.1 ug/mL) came to 0.941; in assay [2] (setting [6]) it was 1.03; in assay [2] (setting [7]) it was 1.06; in assay [2] (setting [8]), 1.16.
`O=c1ncnc2[nH][nH]cc1-2`: the “NF-kB SEAP reporter activity” value in assay [1] (setting [4]) is 0.925; in assay [1] (setting [5]) it was 1.08.
As for `C=C(C)C1CCC2(C)CCC3(C)C(CCC4C5(C)CCC(O)C(C)(C)C5CCC43C)C12` (stereo not drawn) (library stock concentration (final ~1000-fold dilution): 2 mM), the “NF-kB SEAP reporter activity” value in assay [2] (agonist: LPS (TLR4) 0.1 ug/mL) stood at 1.25; in assay [2] (setting [6]) it was 0.949; in assay [2] (setting [7]), 1.06; in assay [2] (setting [8]), 0.917.
As for `C=C(C)C1CCC2(C)CCC3(C)C(CCC4C5(C)CCC(O)C(C)(C)C5CCC43C)C12` (stereo not drawn), the figures for the “NF-kB SEAP reporter activity” value in assay [1] (setting [9]) and in assay [1] (setting [10]) were 1 and 1.05, respectively.
As for `CC(C)COCC(CN(Cc1ccccc1)c1ccccc1)N1CCCC1.Cl.O` (stereo not drawn), the “NF-kB SEAP reporter activity” value in assay [1] (setting [11]) turned out to be 0.745; in assay [1] (setting [12]) it was 1.24.
On to `CC(C)COCC(CN(Cc1ccccc1)c1ccccc1)N1CCCC1.Cl.O` (stereo not drawn) (library stock concentration (final ~1000-fold dilution): 10 mM), for which the “NF-kB SEAP reporter activity” value in assay [3] (agonist: LPS (TLR4) 0.1 ug/mL) came out at 0.71; in assay [3] (setting [6]), 1.2; in assay [3] (setting [7]), 0.673; in assay [3] (setting [8]) it was 1.09.
In the case of `CC(Oc1ccc2[nH]nc(/C=C/c3cnn(CCO)c3)c2c1)c1c(Cl)cncc1Cl` (stereo not drawn) (library stock concentration (final ~1000-fold dilution): 10 mM), the “NF-kB SEAP reporter activity” value in assay [3] (agonist: LPS (TLR4) 0.1 ug/mL) worked out at 0.225; in assay [3] (setting [6]), 0.187; in assay [3] (setting [7]), 0.0607; in assay [3] (setting [8]), 0.139.
In the case of `CC(Oc1ccc2[nH]nc(/C=C/c3cnn(CCO)c3)c2c1)c1c(Cl)cncc1Cl` (stereo not drawn), the “NF-kB SEAP reporter activity” value was 0.251 in assay [1] (setting [11]) and 0.215 in assay [1] (setting [12]).
`CC1(c2nc3c(C(N)=O)cccc3[nH]2)CCCN1` (stereo not drawn) (library stock concentration (final ~1000-fold dilution): 10 mM): the “NF-kB SEAP reporter activity” value was 1.14 in assay [2] (agonist: LPS (TLR4) 0.1 ug/mL), 0.972 in assay [2] (setting [6]), 0.955 in assay [2] (setting [7]) and 0.991 in assay [2] (setting [8]).
Regarding `CC1(c2nc3c(C(N)=O)cccc3[nH]2)CCCN1` (stereo not drawn), the “NF-kB SEAP reporter activity” value was 1.05 in assay [1] (setting [4]) and 0.99 in assay [1] (setting [5]).
As for `C=CC(=O)Nc1cc(Nc2nccc(-n3cc(CN(C)C)c(-c4ccccc4)n3)n2)c(OC)cc1N1CCOCC1`, the “NF-kB SEAP reporter activity” value was found to be 1.12 in assay [1] (setting [9]) and 1.02 in assay [1] (setting [10]).
As for `C=CC(=O)Nc1cc(Nc2nccc(-n3cc(CN(C)C)c(-c4ccccc4)n3)n2)c(OC)cc1N1CCOCC1` (library stock concentration (final ~1000-fold dilution): 2 mM), the “NF-kB SEAP reporter activity” value in assay [2] (agonist: LPS (TLR4) 0.1 ug/mL) was 1.37; in assay [2] (setting [6]) it was 0.945; in assay [2] (setting [7]) it was 0.927; in assay [2] (setting [8]), 1.01.
The corresponding values for `Cc1ccc(Sc2cncc3sc(C(N)=O)cc23)cc1` (library stock concentration (final ~1000-fold dilution): 10 mM) are 2.89, 2.2, 1.62 and 3.34.
For the molecule `Cc1ccc(Sc2cncc3sc(C(N)=O)cc23)cc1`, the “NF-kB SEAP reporter activity” value in assay [1] (setting [4]) is 2.48; in assay [1] (setting [5]) it was 1.93.

The values are drawn from the supplement of paper PMC10037445.
